The values that follow come from PubChem BioAssay (NCI).

Compounds without any hit were thinned out: in the full panel of roughly 83,000, 20% have a hit.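 Testing used 96-well plates and a 48-hour single-concentration exposure. Example: -40 means 40% of the starting cells died.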 Unmarked numbers belong to inactive results. The source made the active and inactive calls. How the source made its calls: active means growth percent below 10; inactive means the rest.

Common to all, as to experiment: NCI-60 one-dose screen, 48 h (100 = growth as untreated, 0 = no growth, -100 = all killed)
Details in all cases: 10 µM unless noted

In experiment [1] the test system is NCI-H23 lung.
For experiment [2], the system named is NCI-H226 lung.
For experiment [3], the system named is NCI-H322M lung.
For experiment [4], the system named is HOP-62 NSCLC.
Experiment [5] has as its system NCI-H460 lung.
Experiment [6] deals with HOP-92 NSCLC.
Experiment [7] relates to NCI-H522 lung.
In experiment [8] the test system is A549/ATCC NSCLC.
Experiment [9] has as its system 786-0 renal.
Experiment [10] relates to COLO 205 colon.
For experiment [11], the system named is DU-145 prostate.
The subject of experiment [12] is K-562 leukemia.
In experiment [13] the test system is MALME-3M melanoma.
In experiment [14] the test system is MDA-MB-231 breast.
Experiment [15] concerns RXF 393 renal.
Experiment [16] deals with SF-268 CNS.
Experiment [17] concerns SF-295 CNS.
The subject of experiment [18] is SF-539 CNS.
Experiment [19] relates to UACC-257 melanoma.
Experiment [20] relates to M14 melanoma.

Consider `COc1cc(C(=O)C(=O)c2cc(OC)c(O)c(OC)c2)cc(OC)c1O`, for which the growth in experiment [1] is 101%; in experiment [2], 91%; in experiment [3], 94.4%; in experiment [4], 93.2%; in experiment [5] it was 101%; in experiment [6], 91.7%. Also, the growth in experiment [7] was 89.6%; in experiment [8], 99.5%; in experiment [9], 103%; in experiment [10], 105%; in experiment [11], 119%; in experiment [12] it was 122%. In addition, the growth was 103% in experiment [13]; 97.2% in [14]; 104% in [15]; 99.3% in [16]; 109% in experiment [17]; 97.1% in experiment [18]. For the same molecule, the growth in experiment [19] is 98.3%; in experiment [20], 104%.
On to `COc1cc2c(c(OC)c1OC)C(=O)N[C@@H]1[C@@H](O)[C@@H](O)[C@H](O)C[C@@H]21`, for which the growth in experiment [1] was 106%; in [2], 102%; in experiment [3] it was 104%; in experiment [4], 102%; in experiment [5] it was 110%; in experiment [6], 91.4%. The growth was 97.7% in experiment [7]; 98.4% in experiment [8]; 94.9% in experiment [9]; 108% in experiment [10]; 110% in experiment [11]; 96.6% in [12]. For the same molecule, the growth in experiment [13] was 108%; in experiment [14], 106%; in experiment [15] it was 102%; in experiment [16] it was 103%; in experiment [17], 98.3%; in [18], 100%. The results for the growth in experiment [19] and in experiment [20] were 100% and 98.5%, respectively.
On to `COc1cccc(C(=O)OCC(O)C(=O)NC23CC4CC(CC(C4)C2)C3)c1` (stereo not given), for which the growth in experiment [1] is 102%; in experiment [2] it was 93.5%; in [3] it was 96.4%; in experiment [4], 104%; in experiment [5], 101%; in experiment [6] it was 91.7%. Also, the growth was 86.1% in experiment [7]; 90.1% in [8]; 101% in [9]; 111% in experiment [10]; 106% in [11]; 99.1% in experiment [12]. Further, the growth in experiment [13] is 99.1%; in experiment [14] it was 93%; in [15], 109%; in experiment [16], 102%; in experiment [17] it was 95.9%; in experiment [18], 103%. In addition, the figures for the growth in [19] and in experiment [20] were 89% and 99.1%, respectively.
Turning to `CNC(=O)c1c(NC(=O)c2ccc(C(C)(C)C)cc2)sc2c(CN(C)C)c(O)ccc12`, the growth in experiment [1] is 27%; in experiment [2], 95%; in [3] it was 17.1%; in experiment [4], 8.39% (active); in [5], -72.5% (active); in experiment [6], 19%. In addition, the growth is 75.9% in experiment [7]; 17.7% in experiment [8]; -76.9% (active) in experiment [9]; -68.5% (active) in experiment [10]; 24.7% in [11]; -29.3% (active) in [12]. Also, the growth in [13] is -88.9% (active); in [14], -44.8% (active); in experiment [15], 36.2%; in experiment [16] it was 3.83% (active); in experiment [17], -80.6% (active); in experiment [18], -71.1% (active). The values for the growth in experiment [19] and in experiment [20] were -56.4% (active) and -72.3% (active), respectively.
As to `N=c1sc(Cc2cc(Cl)ccc2Cl)cn1CC(=O)c1ccccc1`, the growth was 68.4% in [1]; 66.3% in experiment [2]; 56.4% in experiment [3]; 74.6% in [4]; 20.3% in experiment [5]; 51.2% in experiment [6]. For the same molecule, the growth in [7] was 39.8%; in experiment [8], 30%; in [9], 78.4%; in experiment [10] it was 72.1%; in experiment [11] it was 68.7%; in [12] it was 17%. In addition, the growth in [13] is 44.6%; in experiment [14], 54.9%; in experiment [15] it was 77.1%; in experiment [16], 58.9%; in experiment [17] it was 57.3%; in [18] it was 64.1%. For the same molecule, the growth in experiment [19] was 60.3%; in experiment [20], 21.1%.
For the molecule `O=C(Cn1nnc([N+](=O)[O-])n1)c1ccccc1`, the growth in experiment [1] was 96.5%; in experiment [2] it was 112%; in [3], 101%; in experiment [4], 94.8%; in experiment [5], 93.2%; in [6], 63.6%. The growth was 86.9% in [7]; 87% in experiment [8]; 102% in [9]; 100% in experiment [10]; 99.4% in [11]; 83.3% in [12]. The growth in [13] was 92.7%; in [14] it was 71.5%; in [15] it was 91.8%; in experiment [16] it was 83.1%; in [17], 58%; in experiment [18], 93.3%. For the same molecule, the results for the growth in experiment [19] and in experiment [20] were 90.9% and 71.5%, respectively.
As for `CN(Cc1cnc2nc(N)nc(N)c2n1)c1c(Cl)cc(C(=O)NC(CCC(=O)O)C(=O)O)cc1Cl` (stereo not given), the growth in experiment [1] was 25.8%; in [2], 67.5%; in [3], 31.2%; in [4] it was 23.8%; in [5], 20.2%; in [6] it was 15.4%. Besides, the growth in [7] is 24.5%; in experiment [8], 15.6%; in [9], 12.7%; in experiment [10] it was 53%; in experiment [11], 23.8%; in [12], 21.6%. Also, the growth was 68.5% in experiment [13]; 68% in [14]; 30.9% in experiment [15]; 28.4% in [16]; 2.98% (active) in experiment [17]; 21.4% in experiment [18]. In addition, the values for the growth in experiment [19] and in experiment [20] were 33.8% and 21.3%, respectively.
